In the library only some 19% were active in any assay of this set; here they are far more common.
MCF10A rerep = induces DNA re-replication in MCF 10a normal breast cells; MCF 10A DNA re-replication, Hoechst nuclear intensity, 48 h; Potency, µM (highest dose often 46.1 µM), inactives show top-dose activity, positive = re-replication, usual class: activators; actives 2.9% (n = 350,000); AID 624296; further: potency means the concentration at half of the fitted maximal effect; % of control where 0% means no effect; nearly all actives have a fitted effect of over 50% in size
DT40 TDP1 no CPT = qHTS for Inhibitors of human tyrosyl-DNA phosphodiesterase 1 (TDP1): qHTS in cells in absence of CPT. DT40 Tdp1-/- hTDP1 cells, no CPT, ATP luminescence, 48 h. Potency, µM (doses to about 46.2 µM), for inactives: top-dose activity change, negative = growth inhibition, usual class: inhibitors. actives 15% (n = 420,000). AID 686978, 2013; further: potency means the concentration at half of the fitted maximal effect; on the % scale 0 is the no-effect control and ±100 the full control effect; nearly all actives have a fitted effect of over 55% in size
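Readout: luminescence from CellTiter-Glo after 30 min in the dark at RT. Cells: DT40 Tdp1-/- with stable hTDP1, 400/well. Exposure: compounds alone, ≥48 hr, 37 °C.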
DT40 TDP1 CPT = DT40-hTDP1 cell growth loss with CPT. actives 12% (n = 420,000). Potency, µM (highest dose often 46.2 µM), without a hit: at the top dose activity change, negative = growth inhibition, usual class: inhibitors. chicken DT40 Tdp1-/-;hTDP1 cells + 20 nM CPT, ATP luminescence, 48 h. AID 686979; further: potency means the concentration at half of the fitted maximal effect; on the % scale 0 is the no-effect control and ±100 the full control effect; nearly all actives have a fitted effect of over 55% in size
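Chicken DT40 Tdp1-/- cells stably complemented with human TDP1 were seeded at 400 cells/well in medium containing 20 nM camptothecin, exposed to pin-transferred compounds, and grown at 37 °C for at least 48 hr. Viability was read as ATP luminescence.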
IL-1B inflam inh = inhibitors of inflammasome signaling (IL-1 beta secretion) | THP-1 LPS/ATP IL-1B secretion, AlphaLISA, 16 h; hits give low values | activity change, % at 57.5 µM | actives 4.7% (n = 360,000); in the data active means activity change below about -50%; inconclusive means mostly about -30% to -49%; further: on the % scale 0 is the no-effect control and ±100 the full control effect
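Secreted IL-1B measured by AlphaLISA bead assay after 16 h compound exposure of THP-1 cells; compounds (final up to 57.5 uM) added 1 h before LPS (250 ng/mL) and ATP (1.25 mM) stimulation; lower signal means less secretion.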
SW480 rereplic = induces DNA re-replication in SW480 colon adenocarcinoma cells; SW480 DNA re-replication, Hoechst DNA content imaging, 48 h; actives 1.8% (n = 340,000); Potency, µM (doses to about 46.1 µM), for the others: at the highest dose re-replication activation, usual class: activators; further: potency means the concentration at half of the fitted maximal effect; % of control where 0% means no effect; nearly all actives have a fitted effect of over 55% in size
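Quantitative HTS format with DMSO vehicle controls; 48 hr drug incubation at 37 C, then 40 min Hoechst staining and scanning imager measurement at 405 nm excitation.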
BCR signal inh = inhibitors of chronic active B-cell receptor signaling; actives 0.05% (n = 340,000); ABC-DLBCL IkBa-CBG/CBR reporter, luminescence ratio, 4 h; Potency, µM (highest dose often 46.1 µM), without a hit: top-dose activity change, negative = inhibition, actives largely listed as inhibitors; active means well fitted inhibition curve with a large enough effect in the signal ratio, with a control signal flat, not every such curve was filed as active; inconclusive means small, poorly fitted or top-dose-only effect, or effect the other way, or a change in a side signal; the % refers to the signal ratio;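 further: potency means the concentration at half of the fitted maximal effect; plate controls were basal doxycycline-induced cells for no effect and cells given 10 µM MG132 for full effect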
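Doxycycline induced both beetle luciferases in TMD8 lymphoma cells; IKK-driven degradation limits the IkappaBalpha-fused green signal, while red luminescence normalises for cell number and nonspecific effects. Compounds tested up to 46 uM, 4 hrs.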
Numbers without * were called inactive; ? = inconclusive; nt = not tested or not shown; [ ] = remark or other dose. Unless noted, the call rests on the fitted dose curve; in most records, active means well fitted curve in the direction sought with a large enough effect; inconclusive means small, poorly fitted or top-dose-only effect, or another doubt; inactive means no such curve, though single readings can be large; an effect the other way counts as inactive or inconclusive.

SMILES	MCF10A rerep	DT40 TDP1 no CPT	DT40 TDP1 CPT	IL-1B inflam inh	SW480 rereplic	BCR signal inh
Cc1oc2cc([N+](=O)[O-])c(O)c([N+](=O)[O-])c2c1C(=O)c1ccc(Cl)cc1	?	?	23.1µM*	0.0	-26.6%	14.1%
c1ccc2c(c1)CC1(CCCCC1)n1nnnc1-2	0.8%	23.1µM*	14.6µM*	13.1	-5.7%	4.1%
COc1ccc(Oc2c(OC)cc(NCc3ccc(CN)cc3)c3ncccc23)cc1	nt	25.9µM*	?	30.9	nt	nt
CCCCCn1c(=O)[nH]c2cc(C(=O)NCCCN3CCCCC3CC)ccc2c1=O (configuration not stated)	?	?	?	8.9	?	-9.6%
CC(C)Nc1nc(NC2CCCC2)nc(N2CCOCC2)n1	11.2%	?	?	-99.3*	1.8%	0.1%
O=C(c1cccc(Cl)c1)n1nc(-c2ccco2)nc1NCc1cccs1	nt	-23.4%	-13.2%	nt	nt	nt
CNC(=O)c1cc(Nc2nnc(-c3ccc(C)c(S(N)(=O)=O)c3)c3ccccc23)ccc1OC	-1.6%	-5.7%	10.9%	-73.8*	8.7%	?
Cc1ccc([C@H]2N[C@]3(CCCN(Cc4ccc(F)cc4)C3=O)[C@H]3C(=O)N(C)C(=O)[C@@H]23)cc1	nt	13µM*	?	-24.7	nt	nt
CN(C)S(=O)(=O)c1cccc(NC(=S)NC2CCCCC2)c1	9.8%	-8.3%	-22.3%	24.0	?	-0.7%
Cc1cccc(C)c1NC(=O)CN(C)C(=O)c1ccc(-c2cccc(C(F)(F)F)c2)o1	-27.0%	?	?	-1.2	4.11µM*	?
COc1cnc(-c2ccccn2)nc1Sc1ccccc1Cl	?	1.03µM*	1.46µM*	44.4	13µM*	-16.0%
COC(=O)C[C@H]1C=C[C@H](NC(=O)c2ccccn2)[C@@H](CO)O1	nt	-1.4%	-8.2%	9.8	nt	nt
C[C@@H]1CN([C@@H](C)CO)C(=O)CCCn2nncc2CO[C@@H]1CN(C)C(=O)Nc1cccc(C(F)(F)F)c1	nt	-28.9%	-4.8%	13.3	nt	nt
CC1CCc2nc(-c3cc4ccc(O)cc4oc3=O)sc2C1 (configuration not stated)	nt	?	-8.5%	nt	nt	nt
CCCCN(C)c1c(C)nc2ccc(C(=O)Nc3ccc(OC)c(OC)c3)cn12	nt	14.6µM*	?	0.7	nt	nt
O=C(Nc1ccc(N2CCN(C(=O)c3ccccc3)CC2)cc1)c1ccc(Br)o1	22.0%	?	16.4µM*	-53.7*	1.5%	1.9%
O=C(NC1CCCCC1)C(CCc1ccccc1)N1CCc2ccccc2C1 (configuration not stated)	nt	20.6µM*	20.6µM*	9.1	nt	nt
CCC(=O)N[C@@H]1c2ccccc2C2(CCN(Cc3[nH]c4c(Cl)cccc4c3C)CC2)[C@H]1OC	nt	-26.5%	-13.7%	nt	nt	nt
Fc1ccc(-n2cc(-c3ccccc3)[n+]3c2SCC3)cc1	15.0%	?	-29.7%	38.3	?	-1.5%
O=C(O)/C=C/c1ccc([N+](=O)[O-])o1	?	-28.4%	-1.5%	-19.9	?	4.2%
Cc1cccc(NC(=O)C2CCCN(S(=O)(=O)c3ccc4c(c3)oc(=O)n4C)C2)c1C (configuration not stated)	nt	-27.2%	-5.3%	nt	nt	nt
O=C(OCC(=O)N1CCN(C(=O)c2ccco2)CC1)c1cncc(Br)c1	?	25.1%	-4.4%	7.1	-24.5%	23.5%
Fc1ccc2[nH]c3c(NCc4ccccc4)ncnc3c2c1	?	5.17µM*	5.17µM*	-85.6*	-0.5%	?
COc1ccc(NC(=S)Nc2ccc3c(c2)c(=O)n(C)n3-c2ccccc2)cc1	nt	?	?	-25.2	nt	nt
COc1ccccc1NS(=O)(=O)c1cc(NC(=O)Nc2cccc(C)c2)ccc1N1CCCCC1	0.5%	9.2µM*	14.6µM*	11.5	-1.5%	6.2%
CC(C)N(Cc1ccccc1)c1ncnc2c1nnn2C	nt	?	?	nt	nt	0.4%

Compound activity deposited in PubChem BioAssay by National Center for Advancing Translational Sciences (NCATS).
